From the OligoGym collection

Assays:
Assay in all cases: pooled miR-30 sensor sort-seq; sequence = guide strand
Conditions in all cases: shRNA
[1] = target: BRAP
[2] = target: BOP1
[3] = target: BOLA1
[4] = target: BRD2
[5] = target: C11orf49
[6] = target: C15orf54
[7] = target: C17orf71
[8] = target: C1QL1
[9] = target: C1orf61
[10] = target: C2orf82
[11] = target: C6orf105
[12] = target: C6orf58
[13] = target: CA8
[14] = target: CADM4
[15] = target: CAMSAP1L1
[16] = target: CAPNS2
[17] = target: CAMKV
Further: reference of the scale not given here.

Sequence: TTTTACTTGCAACCAGTCGATG
- sensor-assay potency score (higher = more potent) [1]: -1.46

Sequence: TTCGTCATCATCCTCACTGCTG
- sensor-assay potency score (higher = more potent) [2]: 0.313

Sequence: TTGATGGCGTGCACCATGCGAG
- sensor-assay potency score (higher = more potent) [2]: -1.27

Sequence: AGGATCGTCCATCTTGTCCAGG
- sensor-assay potency score (higher = more potent) [2]: -2.16

Sequence: TCTTCTATTGAGTTGAACTGGC
- sensor-assay potency score (higher = more potent) [1]: -0.232

Sequence: TAACATGGAACATCCGGGCTGC
- sensor-assay potency score (higher = more potent) [3]: 0.946

Sequence: TTCCTGGATGAAGCGTCCGTAG
- sensor-assay potency score (higher = more potent) [2]: -1.83

Sequence: TTGGATTATATGCACAACTCGG
- sensor-assay potency score (higher = more potent) [4]: -1.15

Sequence: TTCTCATTCGCTTTCTTGGGGG
- sensor-assay potency score (higher = more potent) [4]: -0.27

Sequence: TCTACATTCACCCTCATCTTGC
- sensor-assay potency score (higher = more potent) [2]: -0.893

Sequence: TAAATATGAATACTCTAACTGT
- sensor-assay potency score (higher = more potent) [1]: -0.208

Sequence: TATAATTTTGTGATAATCCGGT
- sensor-assay potency score (higher = more potent) [4]: 0.775

Sequence: TAATTTTGTGATAATCCGGTAG
- sensor-assay potency score (higher = more potent) [4]: 0.162

Sequence: TCAAACCACACCAGCTTGCTAT
- sensor-assay potency score (higher = more potent) [2]: -1.16

Sequence: TTGTACACCATGCCATGGCAGA
- sensor-assay potency score (higher = more potent) [2]: -1.35

Sequence: TTTAGCTGAGTGCACTTTCTTT
- sensor-assay potency score (higher = more potent) [1]: -0.371

Sequence: TCGTCCATGAGCACAATCCTGG
- sensor-assay potency score (higher = more potent) [5]: -1.16

Sequence: TTCTGAGTGAGCTCCAGCGGGA
- sensor-assay potency score (higher = more potent) [5]: -1.01

Sequence: AACAACAACAAGAATATCCTGC
- sensor-assay potency score (higher = more potent) [6]: 0.568

Sequence: TTCCTTTACATTTATAACCATT
- sensor-assay potency score (higher = more potent) [6]: -1.28

Sequence: TACTTGACCATGAACTTCTGGA
- sensor-assay potency score (higher = more potent) [7]: 0.427

Sequence: TTGCACGTAAACTTGCCGCTGG
- sensor-assay potency score (higher = more potent) [8]: 0.439

Sequence: AAGATCATGGAATTTCTCCTGA
- sensor-assay potency score (higher = more potent) [9]: 0.708

Sequence: ACGAGCGCCAGCACCACGCAGG
- sensor-assay potency score (higher = more potent) [10]: -1.89

Sequence: TTGTAGAGAAAGAGGATCCAGA
- sensor-assay potency score (higher = more potent) [11]: -0.578

Sequence: TAGATTTATCCACATTGTCAAG
- sensor-assay potency score (higher = more potent) [12]: -1.66

Sequence: TTCATATTAATAACAACTCTGG
- sensor-assay potency score (higher = more potent) [13]: -0.115

Sequence: TATAGGACCATTGTCTTCCTCC
- sensor-assay potency score (higher = more potent) [13]: -0.229

Sequence: TTCTGCCGTACCGAGCACCAGA
- sensor-assay potency score (higher = more potent) [14]: -1.21

Sequence: TCTGTCTGTACTTCCTGTCCTG
- sensor-assay potency score (higher = more potent) [14]: 0.306

Sequence: TTCAACAGGTACATCAGCCTTT
- sensor-assay potency score (higher = more potent) [15]: 0.426

Sequence: TTGATTTCTTCAGTTTCTGGGC
- sensor-assay potency score (higher = more potent) [15]: -0.439

Sequence: TTTGTGCTTAGAAAGGACTTTG
- sensor-assay potency score (higher = more potent) [16]: -0.468

Sequence: TATCTGTCAGTCACCTCCGATG
- sensor-assay potency score (higher = more potent) [17]: -0.879

Sequence: TATAGTTCTTCTTGTCGCCCAG
- sensor-assay potency score (higher = more potent) [17]: -0.36

Sequence: TTTGTTGAGAATATTCATCAGA
- sensor-assay potency score (higher = more potent) [16]: -0.0355
